# Source: PubChem BioAssay (NCI)
# The panel holds about 83,000 compounds, 20% with a hit somewhere; the sample as a whole holds those more often.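 Percent growth is the endpoint: 0 to 100 indicates growth inhibition (40 means 60% inhibition), 0 means no net growth, and negative values indicate cell death.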 Calls of active or inactive are those of the source. Rule for the calls: active = growth percent below 10; inactive = the rest.
# System: MDA-MB-468 breast
# Experiment: NCI-60 one-dose screen, 48 h (100 = growth as untreated, 0 = no growth, -100 = all killed)
# Details: 10 µM unless noted
row,Structure (SMILES),growth
1,O=C1N/C(=N/O)S/C1=C/c1cn(-c2ccccc2)nc1-c1ccccc1,84.6% (inactive)
2,CCOC(=O)c1c(C)cc(=O)oc1C,105% (inactive)
3,Cc1ccc(S(N)(=O)=O)cc1Cl,111% (inactive)
4,O=C(/C=C\c1ccccc1)N1c2ccccc2CC1c1c[nH]c2ccccc12 (centres undefined),80.6% (inactive)
